Measurements taken from PubChem BioAssay (NCATS).
Calls of active or inactive are those of the source. Calls follow the shape of the full dose curve.

Assay: qHTS drug screen for cell cycle checkpoint inhibitors in PARPi-resistant BRCA-mutant ovarian cancer cell lines. (AID 1963452)
Settings: PEO1/OlaR viability, CellTiter-Glo luminescence, 96 h; for Z-AUC: stronger effect = lower value
How it was run: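 PEO1, PEO4 and PEO1/OlaR ovarian cancer cells, 600 per well, exposed 96 h at 37C to a dilution series. Viability read by CellTiter-Glo luminescence, normalized to DMSO and empty wells; activity summarized as Z-AUC.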

[1] = measured here: PEO1 parental Z-AUC
Potency is read from the fitted curve at half-maximal effect.

SMILES | Z-AUC | Z-AUC [1] | Z-AUC (measured here: PEO4 Z-AUC) | Potency
CC1(C)CCC(C)(C)c2cc(NC(=O)c3ccc(C(=O)O)cc3)ccc21 | 0.358 (inactive) | 0.445 | -0.341 | 
Oc1ccc2ccccc2c1SSc1c(O)ccc2ccccc12 | -0.118 (inactive) | 0.665 | 0.501 | 
O=c1c(O)c(-c2cc(O)c(O)c(O)c2)oc2cc(O)cc(O)c12 | 1.5 (inactive) | 1.23 | 1.17 | 
CCCCc1ccc2nc(NC(=O)OC)[nH]c2c1 |  | -1.68 | -1.66 | 38.9 nM (active)
COc1cc(Nc2c(C#N)cnc3cc(OCCCN4CCN(C)CC4)c(OC)cc23)c(Cl)cc1Cl | 0.106 (inactive) | 0.26 | 0.9 | 
CC1Cc2ccccc2N1NC(=O)c1ccc(Cl)c(S(N)(=O)=O)c1 (centres undefined) | -0.461 (inactive) | -0.0256 | 0.0474 | 
O=C(NCC1CCCCN1)c1cc(OCC(F)(F)F)ccc1OCC(F)(F)F (centres undefined) | -0.39 (inactive) | -0.839 | -1.07 | 
Cc1cc(Cl)ccc1OCCCC(=O)NO | 0.502 (inactive) | 0.403 | 0.182 | 
COCCCOc1ccnc(CS(=O)c2nc3ccccc3[nH]2)c1C (centres undefined) | -0.249 (inactive) | -0.578 | -0.176 | 
CC(C)c1ccc2oc3nc(N)c(C(=O)O)cc3c(=O)c2c1 | -0.387 (inactive) | 0.341 | 0.263 | 
Cc1cc2c(s1)Nc1ccccc1N=C2N1CCN(C)CC1 | -0.767 (inactive) | -0.886 | -0.45 | 
CN(C)c1ccc2nc3ccc(=[N+](C)C)cc-3sc2c1 | -0.652 (inactive) | -0.738 | -0.606 | 
CC(C)Oc1ccc2c(=O)c(-c3ccccc3)coc2c1 | 0.208 (inactive) | -0.757 | -0.189 | 
CC(=O)Nc1ccc(O)cc1 | 0.911 (inactive) | 0.308 | 0.415 | 
CCC1=C(C)CN(C(=O)NCCc2ccc(S(=O)(=O)NC(=O)NC3CCC(C)CC3)cc2)C1=O (centres undefined) | -0.196 (inactive) | 0.246 | 0.144 | 
Cc1cc(=O)oc2cc(O)ccc12 | 0.0735 (inactive) | 0.832 | 0.848 | 
N=C(N)c1ccc2cc(OC(=O)c3ccc(N=C(N)N)cc3)ccc2c1 | 0.0758 (inactive) | 0.542 | 0.795 | 
CC(C)c1ccc2c(c1)c(SC(C)(C)C)c(CC(C)(C)C(=O)O)n2Cc1ccc(Cl)cc1 | 1.24 (inactive) | 0.791 | 0.661 | 
C[C@@H](N)C1CCC(C(=O)Nc2ccncc2)CC1 (some centres undefined) | 0.275 (inactive) | 0.543 | 0.552 | 
CCCc1cc(=O)[nH]c(=S)[nH]1 | -0.283 (inactive) | -0.244 | 0.119 | 
Cc1ccc(Nc2nccc(N(C)c3ccc4c(C)n(C)nc4c3)n2)cc1S(N)(=O)=O | 1.07 (inactive) | 0.627 | 0.955 | 
NC(=NCc1ccccc1)NC(=O)c1nc(Cl)c(N)nc1N | -0.929 (inactive) | -0.393 | -0.0693 | 
O=C(NC(Cc1cc(=O)[nH]c2ccccc12)C(=O)O)c1ccc(Cl)cc1 (centres undefined) | -0.00865 (inactive) | 0.872 | 1.04 | 
COC(=O)C1=C(C)NC(C)=C(C(=O)OCCCN2CCC(c3ccccc3)(c3ccccc3)CC2)C1c1cccc([N+](=O)[O-])c1 (centres undefined) | 0.516 (inactive) | 0.68 | 0.403 | 
CC[C@]1(O)C[C@H]2CN(CCc3c([nH]c4ccccc34)[C@@](C(=O)OC)(c3cc4c(cc3OC)N(C=O)[C@H]3[C@@](O)(C(=O)OC)[C@H](OC(C)=O)[C@]5(CC)C=CCN6CC[C@]43[C@@H]65)C2)C1 | -0.637 (inactive) | -1.14 | -1.16 | 

SMILES | Z-AUC | Z-AUC [1] | Z-AUC (measured here: PEO4 Z-AUC) | Potency
CCOC(=O)C1=C(O)C(=O)N(Cc2ccccc2)C1 | 1.25 (inactive) | 1.01 | 1.38 | 
O=c1c(O)c(-c2ccc(O)cc2O)oc2cc(O)cc(O)c12 | 1.32 (inactive) | 1.13 | 1.21 | 
NCCCCNCCCN | 0.434 (inactive) | 1.13 | 0.641 | 
CCCS(=O)c1ccc2nc(NC(=O)OC)[nH]c2c1 (centres undefined) | -0.279 (inactive) | -0.314 | 0.468 | 
CCCOc1ccc2nc(NC(=O)OC)[nH]c2c1 | -0.576 (inactive) | -0.504 | -0.563 | 
CCN(CCO)CCCC(C)Nc1ccnc2cc(Cl)ccc12 (centres undefined) | 1.8 (inactive) | 1.41 | 1.84 | 
CCC(C)(Oc1ccc(C2(c3ccc(OC(C)(CC)C(=O)O)cc3)CCCCC2)cc1)C(=O)O (centres undefined) | 0.486 (inactive) | 0.92 | 0.795 | 
Cc1cc(C2CCCCC2)n(O)c(=O)c1 | 0.662 (inactive) | 0.159 | -0.0703 | 
O=Nc1c(-c2c(O)[nH]c3cc(Br)ccc23)[nH]c2ccccc12 | -0.607 (inactive) | -0.18 | -0.803 | 
O=C(O)c1cn(-c2ccc(F)cc2)c2cc(N3CCNCC3)c(F)cc2c1=O | 0.692 (inactive) | 0.709 | 0.947 | 
Cc1nc(Nc2ncc(C(=O)Nc3c(C)cccc3Cl)s2)cc(N2CCN(CCO)CC2)n1 | -3.38 (inactive) | -2.38 | -0.444 | 
O=C1c2c(O)cc(O)cc2OC(c2ccc(O)c(O)c2)C1O (centres undefined) | -0.835 (inactive) | -0.249 | -0.326 | 
CCOC(=O)C(C)Oc1cccc2c(=O)n(CC(=O)Nc3ccc4c(c3)OCCO4)ccc12 (centres undefined) | 0.881 (inactive) | 0.435 | 0.282 | 
Nc1ccn([C@@H]2O[C@H](CO)[C@@H](O)C2O)c(=O)n1 (some centres undefined) | -1.18 (inactive) | -1.27 | -0.431 | 
Clc1ccc(C(Cn2ccnc2)OCc2ccsc2Cl)c(Cl)c1 (centres undefined) | -0.189 (inactive) | -0.0624 | 0.0924 | 
CC1(C)NC(=O)N(c2ccc([N+](=O)[O-])c(C(F)(F)F)c2)C1=O | 1.11 (inactive) | 0.722 | 0.784 | 
Cc1nc(-c2ccc(OCC(C)C)c(C#N)c2)sc1C(=O)O | 0.79 (inactive) | 0.0163 | 0.327 | 
CC(=O)O[C@H]1C(=O)[C@@]2(C)C([C@H](OC(=O)c3ccccc3)[C@]3(O)C[C@H](OC(=O)[C@H](O)[C@@H](NC(=O)c4ccccc4)c4ccccc4)C(C)=C1C3(C)C)[C@]1(OC(C)=O)CO[C@@H]1C[C@@H]2O (some centres undefined) |  | -2.74 | -3.15 | 7.8 nM (active)
C=C(c1ccc(C(=O)O)cc1)c1cc2c(cc1C)C(C)(C)CCC2(C)C | 1.36 (inactive) | 0.659 | 0.161 | 
COc1cc2c(N3CCN(C(=O)Nc4ccc(OC(C)C)cc4)CC3)ncnc2cc1OCCCN1CCCCC1 | 1.04 (inactive) | 0.804 | 1.1 | 
O=P(O)(O)C(O)(Cn1ccnc1)P(=O)(O)O | 1.02 (inactive) | 1.58 | 2.08 | 
CCN(CC)CCOc1ccc(Nc2ncc3cc(-c4c(Cl)cccc4Cl)c(=O)n(C)c3n2)cc1 |  | -1.55 | -1.25 | 155 nM (active)
O=C(c1ccccc1)c1ccc2n1CCC2C(=O)O (centres undefined) | 1.02 (inactive) | 0.719 | 0.897 | 
Nc1nc(OCc2ccccc2)c2[nH]cnc2n1 | 0.131 (inactive) | 0.393 | 0.209 | 
CC(S)C(=O)NCC(=O)O (centres undefined) | -0.465 (inactive) | 0.365 | 0.0416 | 

SMILES | Z-AUC | Z-AUC [1] | Z-AUC (measured here: PEO4 Z-AUC) | Potency
COC1=C(OC)C(=O)C(CCCCCCCCCCO)=C(C)C1=O | -0.864 (inactive) | -1.14 | -0.303 | 
Clc1ccc2c(N3CCN(CCCN4CCN(c5ccnc6cc(Cl)ccc56)CC4)CC3)ccnc2c1 | 0.751 (inactive) | 0.492 | 0.795 | 
N[C@@H](Cc1cc(I)c(Oc2cc(I)c(O)c(I)c2)c(I)c1)C(=O)O | -1.16 (inactive) | -0.336 | -0.169 | 
CC(C)(S)[C@@H](N)C(=O)O | 0.193 (inactive) | 0.891 | 1.3 | 
CC(C)C[C@H](NC(=O)[C@H](Cc1ccccc1)NC(=O)c1cnccn1)B(O)O |  | -3.19 | -2.39 | 9.8 nM (active)
CN1C(C(=O)Nc2ccccn2)=C(O)c2sccc2S1(=O)=O | 1.5 (inactive) | 1.16 | 1.02 | 
COCCCN1CCC(NC(=O)c2cc(Cl)c(N)c3c2OCC3)CC1 | 1.78 (inactive) | 1.56 | 1.58 | 
Nc1nc(N)c(N=O)c(OCC2CCCCC2)n1 | -0.0306 (inactive) | 0.757 | 0.22 | 
CCCCCCCCCCCCCCCCCCCCCCO | 0.761 (inactive) | 0.472 | 0.414 | 
COc1ccc2cc([C@H](C)C(=O)O)ccc2c1 | -0.4 (inactive) | -0.248 | -0.0585 | 
Oc1ccc(OCc2ccccc2)cc1 | 0.481 (inactive) | 0.491 | 0.0323 | 
Cc1c(OCC(F)(F)F)ccnc1CS(=O)c1nc2ccccc2[nH]1 (centres undefined) | 1.49 (inactive) | 0.689 | 0.798 | 
CCc1nc(N)nc(N)c1-c1ccc(Cl)cc1 | -0.192 (inactive) | -0.422 | -0.843 | 
COc1c2occc2cc2ccc(=O)oc12 | 0.446 (inactive) | 1.07 | 1.02 | 
Cc1cccc(-c2[nH]ncc2-c2ccc3ncccc3n2)n1 | -0.435 (inactive) | 0.556 | 0.305 | 
COc1ccc(C2(C#N)CCC(C(=O)O)CC2)cc1OC1CCCC1 (centres undefined) | 0.982 (inactive) | 1.47 | 0.858 | 
O=c1oc2cc(O)ccc2s1 | 0.214 (inactive) | 0.00456 | 1.28 | 
Oc1ccc(-c2nc(-c3ccc(F)cc3)c(-c3ccncc3)[nH]2)cc1 | 1.12 (inactive) | -0.0618 | 0.0892 | 
Nc1cc(C(Cl)=C(Cl)Cl)c(S(N)(=O)=O)cc1S(N)(=O)=O | 1.44 (inactive) | 1.19 | 1.34 | 
O=C(O)c1cc(=O)c2c(OCC(O)COc3cccc4oc(C(=O)O)cc(=O)c34)cccc2o1 | 1.18 (inactive) | 1.06 | 1 | 
c1cnc2cc3c(cc2n1)C1CNCC3C1 | -0.725 (inactive) | -0.804 | -0.403 | 
O=C(CCc1ccc(O)cc1)c1c(O)cc(O)cc1O | -0.868 (inactive) | -0.361 | -0.52 | 
CN(C)c1ccc(O)c2c1C[C@H]1C[C@H]3[C@H](N(C)C)C(=O)C(C(N)=O)=C(O)[C@@]3(O)C(=O)C1=C2O | 0.306 (inactive) | 0.206 | 0.369 | 
